Cycloheximide cs: counter-screen for Shiga toxin inhibitors: cycloheximide protein synthesis inhibition; max response, %; hit rate 12% among 300,000; cell reporter, cycloheximide protein synthesis inhibition counterscreen; in the data active = max response mostly above about 13%, no sharp cut-off; inactive = mostly below about 14%; note: read at 38.3 µM for the half of the compounds with a filed dose
Pf growth 48h: P. falciparum growth inhibition at 48 hours (one generation). Potency, µM (doses to about 28.7 µM), hits mostly inhibitors. P. falciparum luciferase growth in erythrocytes, 48 h. hit rate 5.9% among 310,000. AID 504832
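First compound was added to culture medium, then infected red cells at 0.1% parasitemia and 2% hematocrit (final). After incubation at 37 C under 5% CO2, luciferase detection reagent was dispensed and light output recorded.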
Shiga toxin inh: inhibitors of Shiga toxin in Vero cells. Vero cells, Shiga toxin protein synthesis inhibition reporter. inhibition, % at 38.7 µM. hit rate 9.2% among 290,000. AID 2315; in the data active = inhibition mostly above about 28%, no sharp cut-off; inactive = mostly below about 43%
Pf growth 96h: inhibits malaria parasite growth, 96 h; P. falciparum luciferase reporter growth, 96 h; Potency, µM (doses to about 28.7 µM), hits mostly inhibitors; hit rate 6.9% among 320,000; AID 504834
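96 h incubation, 37 C, 5% CO2, of luciferase-reporter P. falciparum-infected RBCs (2% hematocrit, 0.05% parasitemia final) with test compounds; endpoint luminescence.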
Large screens that a line does not name were inactive. Rows were chosen to be rich in hits. Some 21% of all compounds tested hit in one or more screens of this group. Unless noted, calls come from the whole dose curve; as a rule, active = well fitted inhibition curve with a large enough effect; inconclusive = small, poorly fitted or top-dose-only effect, or another doubt; inactive = no such curve, though single readings can be large or run the other way.

O=C(Nc1ccc(Cl)cc1)N1CCCC1	Cycloheximide cs 14 (no result: Pf growth 96h)
Cc1ccc(NC(=O)CCNC(=O)c2ccco2)cc1Cl	none
Cc1ccc(C)c(NC(=O)CN(C)C(=O)C2COc3ccccc3O2)c1 (configuration not stated)	Pf growth 48h inconclusive (no result: Cycloheximide cs, Shiga toxin inh)
Cc1ccc(NC(=O)Nc2ccc3c(c2)nc(C)n3C)cc1C	Cycloheximide cs 45, Shiga toxin inh 108, Pf growth 96h inconclusive
Cc1cc2c(cc1S(=O)(=O)CCC(=O)NCCc1ccccc1)OCC(=O)N2	Pf growth 96h 8.3µM
Cn1ncc([N+](=O)[O-])c1C(=O)Nc1ccccc1	Pf growth 48h inconclusive
O=C(c1nnc(-c2ccccc2)o1)C1CC1	Cycloheximide cs 37, Shiga toxin inh 97
CCOc1ccc(N2CC(C(=O)NC3CCCC3)CC2=O)cc1 (configuration not stated)	Pf growth 96h inconclusive
Cc1cccc(OCC(=O)Nc2ccc3c(C)cc(=O)oc3c2)c1	none
CCc1ccc(OCC(=O)NC(=S)Nc2cccc(CO)c2)c(Br)c1	Cycloheximide cs 22.4 (no result: Pf growth 96h)
COc1cccc(-n2c(SCC(=O)NC3CCCC3)nnc2-c2ccco2)c1	Pf growth 48h 2.1µM
CCOC(=O)C1CCN(C2CCN(Cc3nc(-c4ccccc4)no3)CC2)CC1	Pf growth 96h 1.5µM
CCSc1ccc([C@@H]2[C@@H]3C(=O)N(CC)C(=O)[C@@H]3[C@]3(C(=O)OC)CCCCN23)cc1	none (no result: Cycloheximide cs, Shiga toxin inh)
COc1ccc2[nH]cc(C(=O)CN3CCC(C)CC3)c2c1	Cycloheximide cs 34.6, Shiga toxin inh 76.5, Pf growth 96h inconclusive
CSc1ccc(CCNC(=O)c2cccc3c2C(=O)N(C2CCCCC2)C3)cc1	Pf growth 48h inconclusive, Pf growth 96h 10.4µM
COc1ccc(C(=O)c2nc3c(n2O)CCCCC3)cc1	Cycloheximide cs 48.1 (no result: Pf growth 48h)
COc1ccc(C(NC(=O)c2cccnc2)c2cc(Cl)c3cccnc3c2O)cc1OC (configuration not stated)	Pf growth 48h inconclusive
CC(C)CSc1nsc(N)n1	none (no result: Pf growth 96h)
COc1ccc(-c2cc(C(=O)Nc3c(C)n(C)n(-c4ccccc4)c3=O)c3ccccc3n2)cc1	Pf growth 48h inconclusive
Cc1ccc(-n2ncc3c(SCC(=O)NNC(=O)C(C)C)ncnc32)cc1	none
COc1cccc(C(=O)Oc2ccc(/C=N/Nc3ccc(C(=O)O)cc3)cc2OC)c1	Cycloheximide cs 33 (no result: Shiga toxin inh)
O=C(CSc1nnc(NC(=O)c2ccccc2[N+](=O)[O-])s1)NCC1CCCO1 (configuration not stated)	Pf growth 96h 13µM
CC(=O)c1c(C)[nH]c(C(=O)OCc2ccc(F)cc2Cl)c1C	Pf growth 96h inconclusive
O=C(CNC(=O)c1ccc(Br)o1)NCC1CCCCC1	none (no result: Cycloheximide cs, Shiga toxin inh)
CCn1nnc(NC(=O)c2ccc([N+](=O)[O-])o2)n1	none
Cc1cccc(NC(=O)c2cc3n(n2)C(C(F)(F)F)CC(c2ccc4c(c2)OCO4)N3)c1 (configuration not stated)	Pf growth 48h inconclusive, Pf growth 96h inconclusive
Cc1ccc(S(=O)(=O)N2CCN(C(=O)CC(C)n3nc(C)c(Cl)c3C)CC2)cc1C (configuration not stated)	Pf growth 48h inconclusive, Pf growth 96h 11.7µM
c1ccc(-c2noc(CC3CCCCC3)n2)nc1	Cycloheximide cs 50, Shiga toxin inh 82
COc1ccc(C(=O)N/N=C/c2ccccn2)cc1OC	Pf growth 48h inconclusive, Pf growth 96h inconclusive
OCC1(CCOc2ccccc2)CCN(C2Cc3ccccc3C2)CC1	Pf growth 48h 8.28µM, Pf growth 96h inconclusive
Cc1ccc(C)c(NC(=S)N2CCN(S(=O)(=O)c3ccccc3)CC2)c1	Pf growth 48h inconclusive, Pf growth 96h inconclusive
CC(=O)OC(C(=O)NC1CCCCC1)c1ccc(Cl)c(Cl)c1 (configuration not stated)	Pf growth 48h inconclusive
CC(C)C(c1nnnn1C1CCCCC1)N1CCN(c2ncccn2)CC1 (configuration not stated)	none (no result: Pf growth 96h)
C/C(=N\Nc1nc(-c2ccc(C)cc2)nc2ccccc12)c1ccc([N+](=O)[O-])cc1	Pf growth 96h 2.1µM
Cc1ccnc(SCCn2c(N3CCN(c4ccccc4)CC3)nc3c2c(=O)[nH]c(=O)n3C)n1	Pf growth 96h 4.65µM (no result: Pf growth 48h)
COc1ccc(CCNC(=O)CN(C)S(=O)(=O)c2ccc3c(c2)CCC(=O)N3)cc1OC	none (no result: Pf growth 48h)
Cc1cs/c(=N\N=C2CCCCC2)n1Cc1ccco1	Cycloheximide cs 33.5, Shiga toxin inh 69.0
COc1ccc(Cn2nnnc2C(CC(C)C)N2CCN(c3ccccc3)CC2)cc1 (configuration not stated)	Pf growth 48h 7.38µM
Cc1c(C)n(Cc2ccc(F)cc2)c2ccc(C(=O)NCCN3CCOCC3)cc12	none
CCOC(=O)c1cc(S(=O)(=O)N2CCC(C)CC2)cn1C	none
CSc1ccccc1NC(=O)CO/N=C(\C)c1cc2ccccc2o1	Cycloheximide cs 18.0
CCN1C(=O)[C@H]2[C@@H](c3ccc(SC4CCCCC4)cc3)N[C@@](CC(C)C)(C(=O)OC)[C@H]2C1=O	Pf growth 48h 12µM, Pf growth 96h 2.9µM (no result: Cycloheximide cs, Shiga toxin inh)
COc1ccc(C(=O)NC(=O)Nc2cc(C)ccn2)cc1	Cycloheximide cs 34, Shiga toxin inh 77 (no result: Pf growth 96h)
CC(=O)Nc1cccc(NC(=O)CSc2nnnn2Cc2ccccc2)c1	Pf growth 96h 5.9µM
CC1CCN(S(=O)(=O)c2ccc(S(=O)(=O)N3CCCC3)cc2)CC1	none
COc1cccc(OCc2cc(C(=O)N3C[C@H]4C[C@@H](C3)c3cccc(=O)n3C4)no2)c1	Cycloheximide cs 60.2, Shiga toxin inh 51.8, Pf growth 96h inconclusive
CC(C)[C@H]1C(=O)Nc2ccccc2N1C(=O)N[C@@H](Cc1ccccc1)C(=O)N[C@@H](C(=O)O)c1ccccc1	none
Cc1ccc(/C=N/Nc2nc3ccccc3[nH]2)s1	Cycloheximide cs 45, Pf growth 48h inconclusive, Shiga toxin inh active, Pf growth 96h inconclusive
CCC(=O)c1ccc(OCC(O)Cn2cnc3ccccc32)cc1 (configuration not stated)	Pf growth 96h 1.9µM
O=C(N/N=C/c1ccc2c(c1)OCO2)c1sc2cc(Cl)ccc2c1Cl	none
COc1ccc(OC)c(N/C=C/C(=C(C#N)C#N)N(C)C)c1	Pf growth 48h inconclusive, Pf growth 96h inconclusive
COc1ccc(C(=O)Nc2ccc(Cc3ccncc3)cc2)cc1Br	none
CCCCCCCN(C(=O)CCl)c1cccc(C)c1	Pf growth 96h inconclusive
O=C(NCc1ccccn1)c1ccc(OC2CCN(Cc3ccc(Cl)s3)CC2)cc1	Pf growth 48h inconclusive, Pf growth 96h inconclusive
Cc1ccc(/C=N/NC(=O)c2cccc(NC(=O)c3ccccc3Cl)c2)o1	Pf growth 96h 1.17µM
CCc1cc(C(=O)N2CCCC(C(=O)c3ccc(C(F)(F)F)cc3)C2)n(C)n1 (configuration not stated)	none
CCc1nc(NCc2ccccn2)c2oc3ccccc3c2n1	Pf growth 96h inconclusive
Cn1c(N)c(C(=O)COC(=O)c2ccc(S(=O)(=O)N3CCCCC3)cc2)c(=O)n(C)c1=O	none
CCOc1ccc(N(Cc2cc3cc(C)ccc3[nH]c2=O)S(=O)(=O)c2ccccc2)cc1	none
Clc1ccc(OCCN2CCOCC2)cc1	Pf growth 48h inconclusive
O=C(CCN1C(=O)c2ccccc2C1=O)N1CCOCC1	none

Source: PubChem
